{"source": "PubChem BioAssay (Tox21)", "note": "Results filed as inconclusive are left out. Unmarked numbers belong to inactive results. Calls follow the shape of the dose curve; as a rule, active = well fitted cell-killing curve with a large enough effect in the repeat runs; inconclusive = weak or mixed curves, or effect the other way; inactive = flat fitted curve, though single readings scatter. % is scaled to controls: 0 for no effect and ±100 for the full control effect.", "data": [{"test": "qHTS assay to identify small molecule antagonists of the constitutive androstane receptor (CAR) signaling pathway - cell viability counter screen (AID 1224837); also: nearly all actives have a fitted effect of over 45% in size", "conditions": "HepG2-CYP2B6-hCAR viability, CellTiter-Fluor, 23 h, co-treated with 50 nM CITCO; series mostly up to 92.4 µM; activity change, negative = cytotoxicity: at the top concentration", "text": "National Center for Advancing Translational Sciences [NCATS]\nNIH Chemical Genomics Center [NCGC]\nU.S. Environmental Protection Agency [EPA]\nNational Institutes of Environmental Health Sciences [NIEHS]\nNational Toxicology Program [NTP]\nU.S. Food and Drug Administration [FDA]\nThe constitutive androstane receptor (CAR) is a nuclear receptor which regulates multiple drug metabolizing enzymes (DMEs) and transporters. Activating CAR will generally increase the transcription and subsequent translation of CYP2B6 and CYP3A4. These two DMEs represent about 50% of the drug metabolizing potential in the body. When CAR is deactivated, the metabolizing potential in the body will decrease, subsequently increasing the toxicity in the body or lowering the therapeutic potential of a pro-drug. Recently, there have also been studies performed indicating CARs role in energy metabolism and cancer therapy. Therefore, inhibiting CARs activity could have a potential effect on diabetes and cancer. Identifying environmental toxins and compounds which modulate CAR, through the use of the Tox21 10K compound collection, will be an important step in determining the toxicity and potential therapeutic effects these factors will have on the human body. To differentiate true CAR antagonists from cytotoxic substances, the assay is multiplexed with a cell viability assay.\nTox21 Assay Protocol Summary:\nA double-stable (hCAR and CYP2B6-2.2kb) transfected cell line, derived from human hepatoma (HepG2) cells, was utilized for the duration of the quantitative high-throughput screens. The HepG2-CYP2B6-hCAR cells were dispensed at 2500 cells/4 uL/well in 1536-well white solid bottom plates using a Multidrop Combi. After the assay plates were incubated at 37 C/5% CO2 for 4 hrs, 23 nL of compounds at 15 concentrations (from 5-48 columns) or positive control (from 1 to 4 columns) were transferred to the assay plates using a Pintool station. One uL of CITCO (final concentration = 50 nM) was added, using a Flying Reagent Dispenser, inside each well. After a 23 hr incubation period at 37 C/5% CO2, 1 uL of CellTiter-Fluor reagent was added into each well of the assay plates using a Flying Reagent Dispenser. The fluorescence intensity in the plates was then measured using a ViewLux plate reader.", "values": [{"smiles": "O=C(c1ccc2c(c1)C(=O)OC2=O)c1ccc2c(c1)C(=O)OC2=O", "activity change, negative = cytotoxicity": "6.27%"}, {"smiles": "CCCCCCCCCCCCCC(=O)OC", "activity change, negative = cytotoxicity": "-3.79%"}, {"smiles": "CCNC(=O)/C=C/c1cccc(Br)c1", "activity change, negative = cytotoxicity": "9.61% [at 42.5 µM]"}, {"smiles": "COc1ccc(/C=N/NC(=O)c2ccncc2)cc1OC", "activity change, negative = cytotoxicity": "5.4% [at 42.5 µM]"}, {"smiles": "OC[C@@H](O)[C@H](O)[C@@H](O)[C@@H](O)CO", "activity change, negative = cytotoxicity": "5.17%"}, {"smiles": "CNC(=O)C(c1ccccc1)c1ccccc1", "activity change, negative = cytotoxicity": "-9.69%"}, {"smiles": "CC(CC(=O)O)CC(C)(C)C", "note": "(stereo not given)", "activity change, negative = cytotoxicity": "-7.72%"}, {"smiles": "COc1ccc(NS(=O)(=O)c2ccc(N)cc2)nn1", "activity change, negative = cytotoxicity": "-5.39% [at 42.5 µM]"}, {"smiles": "CC(=O)OCC(=O)[C@@]1(O)[C@H](OC(C)=O)C[C@H]2[C@@H]3CCC4=CC(=O)C=C[C@]4(C)[C@@]3(F)[C@@H](O)C[C@@]21C", "activity change, negative = cytotoxicity": "1.29% [at 42.5 µM]"}, {"smiles": "NC(Cc1c[nH]c2ccccc12)C(=O)O", "note": "(stereo not given)", "activity change, negative = cytotoxicity": "13.1% [at 42.5 µM]"}, {"smiles": "Cc1cccc(Nc2ccncc2S(=O)(=O)NC(=O)NC(C)C)c1", "activity change, negative = cytotoxicity": "3.57% [at 42.5 µM]"}, {"smiles": "O=C1c2ccccc2-c2ccccc21", "activity change, negative = cytotoxicity": "-0.157%"}, {"smiles": "FC(F)(F)c1ccc(Cl)cc1Cl", "activity change, negative = cytotoxicity": "-6.73%"}, {"smiles": "COc1ccc(OC)c(NC(=O)CC(C)=O)c1", "activity change, negative = cytotoxicity": "0.493%"}, {"smiles": "O=C(O)c1ccc(OCCN2CCCCC2)cc1", "activity change, negative = cytotoxicity": "0.565% [at 42.5 µM]"}, {"smiles": "Oc1ccccc1Cc1ccccc1O", "activity change, negative = cytotoxicity": "-4.68%"}, {"smiles": "CCC(C)N", "note": "(stereo not given)", "activity change, negative = cytotoxicity": "-2.6%"}, {"smiles": "C[Si]1(C)N[Si](C)(C)N[Si](C)(C)N1", "activity change, negative = cytotoxicity": "-6.19%"}, {"smiles": "COCC(=O)Nc1c(I)c(C(=O)NCC(O)CO)c(I)c(C(=O)N(C)CC(O)CO)c1I", "note": "(stereo not given)", "activity change, negative = cytotoxicity": "1.37% [at 42.5 µM]"}, {"smiles": "C=C[Si](C)(C)O[Si](C)(C)C=C", "activity change, negative = cytotoxicity": "-9.05%"}, {"smiles": "O=C(/C=C/c1ccccc1)NCCO", "activity change, negative = cytotoxicity": "-3.13% [at 42.5 µM]"}, {"smiles": "O=[Si]=O", "activity change, negative = cytotoxicity": "1%"}, {"smiles": "O=C1OC(=O)c2ccccc21", "activity change, negative = cytotoxicity": "2.34%"}, {"smiles": "CCCCC(C)C(=O)O", "note": "(stereo not given)", "activity change, negative = cytotoxicity": "-3.08%"}, {"smiles": "CCCCCCCCCCCCCCCC(=O)NCCO", "activity change, negative = cytotoxicity": "0.476% [at 42.5 µM]"}, {"smiles": "C[C@H](CCC(=O)NCC(=O)O)[C@H]1CC[C@H]2[C@@H]3[C@H](O)C[C@@H]4C[C@H](O)CC[C@]4(C)[C@H]3C[C@H](O)[C@]12C", "activity change, negative = cytotoxicity": "0.0738%"}, {"smiles": "Cc1oc(=O)oc1CN1CCN(c2cc3c(cc2F)c(=O)c(C(=O)O)c2n3C(C)S2)CC1", "note": "(stereo not given)", "activity change, negative = cytotoxicity": "3.61% [at 42.5 µM]"}, {"smiles": "CC(C)COC(=O)COc1ccc(Cl)cc1Cl", "activity change, negative = cytotoxicity": "6.43%"}, {"smiles": "O=c1[nH]c(=O)c2[nH]c(=O)[nH]c2[nH]1", "activity change, negative = cytotoxicity": "-10.7% [at 8.39 µM]"}, {"smiles": "OC(CCN1CCCCC1)(c1ccccc1)c1ccccc1", "activity change, negative = cytotoxicity": "-13.8% [at 42.5 µM]"}, {"smiles": "CCCCOC(=O)C(C)OC(=O)CCC", "note": "(stereo not given)", "activity change, negative = cytotoxicity": "3.15%"}, {"smiles": "Cc1ccc(S(=O)(=O)NC(=O)NC2CCCCCCC2)cc1", "activity change, negative = cytotoxicity": "-0.238% [at 42.5 µM]"}, {"smiles": "CC1CCC(C(C)(C)S)C(=O)C1", "note": "(stereo not given)", "activity change, negative = cytotoxicity": "0.532%"}, {"smiles": "Cc1ncc([N+](=O)[O-])n1CC(O)CCl", "note": "(stereo not given)", "activity change, negative = cytotoxicity": "0.295% [at 42.5 µM]"}, {"smiles": "CN(C)CCOCCN(C)CCO", "activity change, negative = cytotoxicity": "-1.77%"}, {"smiles": "CCOC(=O)CC#N", "activity change, negative = cytotoxicity": "1.96%"}, {"smiles": "CC(C)=CC(C)(C)C", "activity change, negative = cytotoxicity": "-1.62%"}, {"smiles": "C=CCOCC(O)CCl", "note": "(stereo not given)", "activity change, negative = cytotoxicity": "-3.79%"}, {"smiles": "CCOc1ccc(NC(=O)OC(C)C)cc1OCC", "activity change, negative = cytotoxicity": "-1.79%"}, {"smiles": "COc1cc(C=O)ccc1OC(=O)C(C)C", "activity change, negative = cytotoxicity": "-2.63%"}]}]}
